Measurements published in PubChem BioAssay AID1159580 (chemical genetic matrix, 2015).
The whole screen tested about 5,500 compounds, of which about 2,000 (36%) were called active. Another 18% or so got no clear call; they are omitted. Cut-off read from the data, not from the text of the source: active = normalized growth mostly below about 0.91 (no sharp cut-off); inconclusive = no clear call, values can overlap the other calls; inactive = mostly above about 0.92. The list shows a part of the results.

Test: chemical genetic growth profiling, strain panel (AID 1159580);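 note: tested at 20 µM; growth read once vehicle control cultures reached saturation at 30 °C; 1 = growth at the plate median or of vehicle wells; lower values mean less growth of the strain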
Details: S. cerevisiae deletion strains, growth OD

Measured: normalized growth

COc1cc(O)c2c(=O)c(-c3ccc(O)cc3)coc2c1
inactive: locus YBR229C, strain ROT2, stronger effect = lower value 0.973 | locus YCL029C, strain bik1, stronger effect = lower value 0.952 | locus YDL035C, strain GPR1, stronger effect = lower value 0.89 | locus YDL074C, strain BRE1, stronger effect = lower value 0.782 | locus YDL101C, strain DUN1, stronger effect = lower value 0.942 | locus YDL185W, strain tfp1, stronger effect = lower value 0.972 | locus YDR162C, strain NBP2, stronger effect = lower value 0.853 | locus YDR388W, stronger effect = lower value 0.943 | locus YEL061C, strain CIN8, stronger effect = lower value 0.93 | locus YER110C, stronger effect = lower value 0.944 | locus YGL078C, strain dbp3, stronger effect = lower value 0.935 | locus YHR079C, strain IRE1 (second series), stronger effect = lower value 0.947 | locus YHR094C, strain hxt1, stronger effect = lower value 0.959 | locus YIL073C, strain SPO22, stronger effect = lower value 0.818 | locus YIL125W, strain kgd1, stronger effect = lower value 0.964 | locus YIR030C, strain dcg1, stronger effect = lower value 0.938 | locus YJL134W, strain LCB3, stronger effect = lower value 0.984 | locus YJL168C, strain set2, stronger effect = lower value 0.947 | locus YJL187C, strain SWE1 (second series), stronger effect = lower value 0.894 | locus YKL009W, strain mrt4, stronger effect = lower value 0.88 | locus YKL068W, stronger effect = lower value 0.969 | locus YKL085W, strain MDH1 (second series), stronger effect = lower value 0.948 | locus YKL085W, strain MDH1, stronger effect = lower value 0.948 | locus YKL190W, strain CNB1, stronger effect = lower value 0.961 | locus YLR058C, strain SHM2, stronger effect = lower value 0.913 | locus YLR102C, strain apc9, stronger effect = lower value 0.946 | locus YML016C, strain PPZ1, stronger effect = lower value 0.947 | locus YML124C, strain tub3, stronger effect = lower value 0.942 | locus YMR078C, strain ctf18, stronger effect = lower value 0.954 | locus YMR307W, strain GAS1, stronger effect = lower value 0.642 | locus YNL067W, strain RPL9B, stronger effect = lower value 0.891 | locus YNL128W, strain TEP1, stronger effect = lower value 0.96 | locus YNL153C, strain GIM3, stronger effect = lower value 0.941 | locus YNL250W, strain rad50, stronger effect = lower value 0.957 | locus YNL271C, strain bni1, stronger effect = lower value 0.94 | locus YNR052C, strain pop2, stronger effect = lower value 0.919 | locus YOL012C, strain htz1 1.29 | locus YOR061W, strain CKA2, stronger effect = lower value 0.936 | locus YOR069W, strain VPS5, stronger effect = lower value 0.94 | locus YOR136W, strain idh2, stronger effect = lower value 0.946 | locus YOR316C, strain cot1, stronger effect = lower value 0.945 | locus YPL055C, strain LGE1, stronger effect = lower value 0.791 | locus YPL241C, strain CIN2, stronger effect = lower value 0.97 | locus YPR119W, strain clb2, stronger effect = lower value 0.962 | locus YPR141C, strain kar3, stronger effect = lower value 0.967 | locus YPR163C, strain tif3, stronger effect = lower value 0.93 | locus YPR167C, strain met16, stronger effect = lower value 0.942
active: locus YBR021W, strain FUR4, stronger effect = lower value 0.832 | locus YDL134C, strain PPH21, stronger effect = lower value 0.859 | locus YDL192W, strain arf1, stronger effect = lower value 0.84 | locus YDR101C, strain arx1, stronger effect = lower value 0.873 | locus YDR318W, strain mcm21, stronger effect = lower value 0.886 | locus YDR502C, strain sam2, stronger effect = lower value 0.842 | locus YER155C, strain BEM2, stronger effect = lower value 0.891 | locus YER167W, strain BCK2, stronger effect = lower value 0.853 | locus YGL086W, strain mad1, stronger effect = lower value 0.881 | locus YGL248W, strain PDE1, stronger effect = lower value 0.874 | locus YGR078C, strain PAC10, stronger effect = lower value 0.835 | locus YGR135W, strain pre9, stronger effect = lower value 0.817 | locus YGR252W, strain gcn5, stronger effect = lower value 0.612 | locus YHR030C, strain SLT2, stronger effect = lower value 0.916 | locus YHR129C, strain ARP1, stronger effect = lower value 0.899 | locus YHR200W, strain rpn10, stronger effect = lower value 0.894 | locus YIL066C, strain RNR3, stronger effect = lower value 0.845 | locus YJL095W, strain BCK1, stronger effect = lower value 0.73 | locus YJR043C, strain POL32, stronger effect = lower value 0.771 | locus YJR075W, strain HOC1, stronger effect = lower value 0.859 | locus YKR001C, strain vps1, stronger effect = lower value 0.73 | locus YLR039C, strain RIC1, stronger effect = lower value 0.58 | locus YLR262C, strain YPT6, stronger effect = lower value 0.552 | locus YLR268W, strain sec22, stronger effect = lower value 0.866 | locus YLR330W, strain CHS5, stronger effect = lower value 0.872 | locus YLR342W, strain FKS1 (second series), stronger effect = lower value 0.701 | locus YLR371W, strain rom2, stronger effect = lower value 0.823 | locus YLR418C, strain cdc73, stronger effect = lower value 0.61 | locus YML032C, strain rad52, stronger effect = lower value 0.865 | locus YMR223W, strain ubp8, stronger effect = lower value 0.862 | locus YMR263W, strain SAP30, stronger effect = lower value 0.884 | locus YNL233W, strain BNI4, stronger effect = lower value 0.809 | locus YNL298W, strain CLA4, stronger effect = lower value 0.894 | locus YNL307C, strain MCK1, stronger effect = lower value 0.816 | locus YOL006C, strain TOP1, stronger effect = lower value 0.489 | locus YOL147C, strain pex11, stronger effect = lower value 0.877 | locus YOR144C, strain elg1, stronger effect = lower value 0.918 | locus YOR184W, strain ser1, stronger effect = lower value 0.756 | strain wtn01, stronger effect = lower value 0.841
